# Assay outcomes as filed in PubChem BioAssay.
# DT40 TDP1 no CPT: qHTS for Inhibitors of human tyrosyl-DNA phosphodiesterase 1 (TDP1): qHTS in cells in absence of CPT | DT40 Tdp1-/- hTDP1 cells, no CPT, ATP luminescence, 48 h | Potency, µM (doses to about 46.2 µM), inactives show at the highest dose activity change, negative = growth inhibition, actives largely listed as inhibitors | hit rate 15% among 420,000; note: potency is the fitted concentration of half-maximal effect; nearly all actives have a fitted effect of over 55% in size
#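 No-CPT arm: Tdp1-/-;hTDP1 DT40 cells (400/well) plus compounds, incubated ≥48 hr at 37 °C. Readout CellTiter-Glo luminescence.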
# HT1080NT lethal: kills 2HG-producing HT-1080-NT fibrosarcoma cells. HT-1080-NT fibrosarcoma viability, CellTiter-Glo ATP luminescence, 48 h. hit rate 1.6% among 360,000. Potency, µM (highest dose often 46.1 µM), for the others: at the top dose activity, negative = less viability, hits mostly cytotoxic;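 note: NT is the 2HG producing partner of a matched IDH1 knockdown line; potency is the fitted concentration of half-maximal effect; 0% = DMSO-treated cells and -100% = media-only wells without cells; nearly all actives have a fitted effect of over 55% in size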
#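 Luminescent CellTiter-Glo readout after 48 hours of compound exposure at 37 degrees C defined viability of HT-1080-NT cells. Activity was normalized to DMSO wells and cell-free media wells; concentration-response curves were fitted and assigned curve classes.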
# HT1080 IDH1KD tx: kills HT-1080 cells with IDH1 knockdown. HT-1080 IDH1 knockdown viability, ATP luminescence, 48 h. Potency, µM (series often up to 46.1 µM), for inactives: at the highest dose activity, negative = toxicity, most hits filed as cytotoxic. hit rate 2% among 360,000;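 note: potency is the fitted concentration of half-maximal effect; 0% = DMSO wells and -100% = cell-free medium wells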
#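 Knockdown cells (IDH1KD HT-1080) received compounds 2 h after plating at 750 cells/well and were kept 48 h at 37 °C in 5% FBS RPMI. A CellTiter-Glo luminescence read gave % activity for curve fitting.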
# IL-1B inflam inh: blocks inflammasome-driven IL-1 beta release; hit rate 4.7% among 360,000; THP-1 LPS/ATP IL-1B secretion, AlphaLISA, 16 h; active compounds read low; activity change, % at 57.5 µM; AID 743279; in the data active = activity change below about -50%; inconclusive = mostly about -30% to -49%
#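 Secreted IL-1B measured by AlphaLISA bead assay after 16 h compound exposure of THP-1 cells; compounds (final up to 57.5 uM) added 1 h before LPS (250 ng/mL) and ATP (1.25 mM) stimulation; lower signal means less secretion.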
# DT40 TDP1 CPT: growth inhibition of DT40 Tdp1-/-;hTDP1 cells with camptothecin (screen for TDP1 inhibitors) | hit rate 12% among 420,000 | chicken DT40 Tdp1-/-;hTDP1 cells + 20 nM CPT, ATP luminescence, 48 h | Potency, µM (series often up to 46.2 µM), for the others: top-dose activity change, negative = growth inhibition, most hits filed as inhibitors; note: potency is the fitted concentration of half-maximal effect; nearly all actives have a fitted effect of over 55% in size
#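 Chicken DT40 Tdp1-/- cells complemented with human TDP1, 400 cells/well, exposed to compounds plus 20 nM camptothecin for at least 48 h at 37 C; viability read as ATP content by CellTiter-Glo luminescence.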
# Starred values were filed as active, the others as inactive; i = inactive; ? = inconclusive; / = no result shown; [ ] = remark or other dose. Hits are enriched below; roughly 19% of the tested compounds scored in any of these assays. Unless noted, calls come from the whole dose curve; as a rule, active = well fitted curve in the direction sought with a large enough effect; inconclusive = small, poorly fitted or top-dose-only effect, or another doubt; inactive = no such curve, though single readings can be large; an effect the other way counts as inactive or inconclusive. Unless noted, % is set by controls: 0 for no effect and ±100 for the full control effect.
SMILES,DT40 TDP1 no CPT,HT1080NT lethal,HT1080 IDH1KD tx,IL-1B inflam inh,DT40 TDP1 CPT
COc1ccc(/C=C/CN2CCC(Oc3ccc(C(=O)N4CCCCC4)cc3)CC2)cc1,15µM*,1%,-5%,i,?
Cc1ccc(NC(=O)CC2Oc3ccc(C)cc3NC2=O)c(C)c1 (configuration not stated),21µM*,1%,-13%,9,?
O=c1[nH]c(COc2ccc(Cl)cc2Br)nc2ccccc12,?,-4%,-5%,15,23µM*
CCc1nc2ccccc2n1CC(O)COCC1CC=CCC1 (configuration not stated),?,5%,6%,0,?
Cn1cccc1Cc1nnc(SCC(=O)Nc2nccs2)n1CCc1ccccc1,?,-16%,-14%,?,21µM*
O=C(Nc1cccnc1)c1ccc(S(=O)(=O)c2ccc(Cl)cc2)cc1,23µM*,-24%,-8%,-66*,?
Cc1ccccc1C(=O)Nc1ccccc1C(=O)NC1CC1,7%,-1%,7%,34,-2%
Cc1ccc(C(C(=O)NC(C)(C)C)N(C(=O)CCC(=O)Nc2ccccn2)c2ccccc2F)cc1 (configuration not stated),?,-7%,-2%,?,?
O=C(/C=C1\NC2(CCCC2)Cc2ccccc21)C(=O)N/N=C/c1ccc(O)c(O)c1,4.6µM*,?,?,?,5.8µM*
N#CCCn1cc(/C=C(\C#N)c2nc3ccccc3s2)c(-c2ccc(F)cc2)n1,-24%,-4%,-18%,43,2%
Cc1occc1C(=O)Nc1ccc(S(N)(=O)=O)cc1,?,0%,7%,-2,23µM*
O=C1N/C(=N\N=C\c2cccs2)SC1Cc1cccc(Cl)c1Cl (configuration not stated),5.2µM*,4.6µM*,6.5µM*,15,3.3µM*
CCN(CC)CCN(C(=O)C1=COCCO1)c1nc2c(OC)ccc(OC)c2s1,-13%,0%,9%,i,6%
COc1cc2cc(C(=O)N/N=C/c3ccccc3Cl)[nH]c2cc1OC,23µM*,0%,-3%,-58*,?
COc1cccc(-c2nnc(-c3ccc(C(F)(F)F)cc3)o2)c1OC,21µM*,3%,11%,?,?
O=C(O)Cn1c(O)c(C2=c3ccccc3=NC2=O)sc1=O,-12%,-10%,-2%,0,?
CCc1c(C)c(C#N)c2nc3ccccc3n2c1Nc1cccc(C(F)(F)F)c1,16µM*,/,/,/,16µM*
S=c1nc2ccccc2c2nc(-c3ccccc3Br)[nH]n12,1µM*,-12%,-5%,17,2.1µM*
Cc1ccc(OCc2cc(C(=O)N(C)CCc3ccccn3)no2)cc1C,?,-5%,-1%,14,26µM*
C/C(CC(=O)Nc1cc(Cl)ccc1C)=N\NC(=O)C(=O)N1CCCC1,-4%,-14%,-1%,21,-23%
COc1ccc(CNC(=O)CSc2n[nH]c(-c3ccc(OC)cc3)n2)cc1,13µM*,/,/,/,9.2µM*
Cc1ccc(C)c(OCC(=O)Nc2ccccc2C(=O)N2CCOCC2)c1,?,5%,-1%,-1,0%
Cc1ccc(C(=O)Nc2nn(C)c3cccc(F)c23)cc1,0%,-15%,-12%,-18,0%
Cc1cc(SCC(=O)N2CCCC2)nc2ccccc12,-13%,4%,0%,-26,3%
c1ccc(COn2nnc3ccccc32)c(COn2nnc3ccccc32)c1,10µM*,-5%,-2%,?,18µM*
SMILES,DT40 TDP1 no CPT,HT1080NT lethal,HT1080 IDH1KD tx,IL-1B inflam inh,DT40 TDP1 CPT
O=C(/C=N/NC(=O)c1ccc(Cl)cc1Cl)c1ccccc1,?,-18%,?,-77*,?
CCCCn1c(N)c(N(CCOC)C(=O)C2CC(=O)N(c3cccc(SC)c3)C2)c(=O)[nH]c1=O (configuration not stated),4%,3%,3%,2,-11%
CC(=O)N1CCN(S(=O)(=O)c2cccc(C(=O)Nc3ccccc3N3CCCC3)c2)CC1,-17%,-1%,-10%,-8,-28%
O=C(CCCN1C(=O)C(c2ccccc2)Oc2cccnc21)NCc1ccccc1F (configuration not stated),?,-1%,0%,-22,16µM*
CCCCCn1c(CCNC(=O)c2cccs2)nc2ccccc21,?,?,3%[9.24 µM],-77*,?
CCc1noc(C)c1C(=O)NCCN1C(=O)S/C(=C\c2ccc(OC)cc2)C1=O,16µM*,2%,0%,-23,23µM*
C[C@H](NC(=O)COc1ccccc1)C(=O)OCC(=O)c1cc2ccccc2o1,?,7%,14%,9,?
CCCC(=NCCc1c(C)[nH]c2ccccc12)C1=C(O)CC(c2ccccc2)CC1=O (configuration not stated),1.3µM*,?,4.6µM*,7,0.58µM*
Cc1ccc([N+](=O)[O-])cc1N/C=C/C(=O)c1ccco1,21µM*,?,?,5,?
CCC(Oc1ccc(F)cc1)C(=O)Nc1nc2c(s1)CCCC2 (configuration not stated),16µM*,/,/,/,?
Cc1cccc(Nc2nc(Cl)ncc2F)c1C,1%,6%,1%,20,10%
CC(=O)NC(c1ccc(C)cc1)c1cc(Cl)c2cccnc2c1O (configuration not stated),4.1µM*,-27%,?,42,5.2µM*
CCOC(=O)CSc1nc2ccc(NC(=O)COc3ccc(F)cc3)cc2s1,-18%,/,/,/,-1%
OC(C1=CC(=Cc2ccncc2)c2ccccc21)c1ccncc1 (configuration not stated),16µM*,3.3µM*,-30%,-59*,?
CSCCC(NC(=O)c1ccccc1)C(=O)NNC(=O)c1csc(N2CCOCC2)n1 (configuration not stated),-2%,-10%,-1%,50,-6%
